Assay outcomes as filed in PubChem.
YB-1 expr inh = YB-1 expression inhibition; AID 434959; 30,000 tested, 0.37% active; delta delta Cp (YB-1 minus CDIP) (no concentration beside the values); U2OS, qRT-PCR YB-1 vs CDIP delta delta Cp, 16 h; hits give high values; zero = DMSO, each unit about twofold;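 active = delta delta Cp rounded down to an integer at or above 3, about 3 SD of DMSO wells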;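 also: higher means less YB-1 transcript or more CDIP transcript relative to DMSO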
ROS inducer = raises reactive oxygen species in U2OS cancer cells. U2OS ROS induction, H2DCF-DA fluorescence. ROS induction (% of piperlongumine), % at 10 µM. 46,000 tested, 2% active; in the data active = ROS induction above about 79%, passing the limit was not always enough; inconclusive = no clear call, values can overlap the other calls;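 also: 0% = DMSO vehicle median and 100% = reference compound median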
* hit, by the source's call; ? = inconclusive; . = not tested or not shown. An excerpt weighted towards active compounds, which were near 2.3% of everything screened.

SMILES | YB-1 expr inh | ROS inducer
COCCOC(=O)N1C(=O)[C@@]2(c3cc(C#CC4=CCCCC4)ccc31)[C@H](C(N)=O)[C@H]1C(=O)O[C@H](c3ccccc3)[C@H](c3ccccc3)N1[C@@H]2c1ccc(O)cc1 | -0.044 | 6
COC(=O)C1=C(O)/C(=C/c2ccc(O)cc2)SC1=Nc1ccccc1 | . | 164*
O=C1Nc2ccccc2O/C1=C\c1ccc(C(=O)NCCC2=CCCCC2)cc1 | . | 3
CC(C)NC(=O)Nc1ccc2c(c1)CC(=O)N([C@H](C)CO)C[C@H](C)[C@H](CN(C)Cc1ccc(-c3ccccc3)cc1)O2 | -0.019 | 21
CN1C(=O)/C(=C\c2cn(CC(=O)N3CCOCC3)c3ccccc23)C(=O)NC1=S | . | 3
COc1cc(NC(=O)c2ccc(CSC3CCCCC3)cc2)cc(OC)c1OC | . | 135*
C[C@@H]1CCCCO[C@@H](CN(C)S(=O)(=O)c2ccccc2)[C@@H](C)CN([C@H](C)CO)C(=O)c2cc(NC(=O)Nc3ccc(C(F)(F)F)cc3)ccc2O1 | -0.44 | 183*
O=c1oc2ccccc2c2c1nc(C(F)(F)F)n2-c1ccccc1 | . | 21
C[C@@H]1CN([C@@H](C)CO)C(=O)c2cc(NC(=O)Nc3ccccc3)ccc2O[C@@H]1CN(C)Cc1ccc(C(=O)Nc2ccccc2N)cc1 | -0.16 | 0
C[C@H](CO)N1C[C@H](C)[C@@H](CN(C)Cc2ccc(Oc3ccccc3)cc2)Oc2ccc(NS(=O)(=O)c3cccs3)cc2C1=O | -0.12 | 93*
C[C@@H]1CCCCO[C@@H](CN(C)CC2CC2)[C@@H](C)CN([C@H](C)CO)C(=O)c2cc(NC(=O)Nc3ccc4c(c3)OCO4)ccc2O1 | -0.0067 | 20
O=C(O)/C=C/c1ccc(Cn2ccnc2)cc1 | 0.08 | -9
COc1ccc([Si](C)(C)[C@@H]2[C@@H](CCO)O[C@]3(C(=O)N(Cc4ccc(NC(C)=O)cc4)c4ccccc43)[C@H]2C)cc1 | -0.12 | 93*
COc1ccc(CN(C)C[C@@H]2Oc3ccc(NS(=O)(=O)c4cn(C)cn4)cc3CC(=O)N([C@H](C)CO)C[C@H]2C)cc1 | 0.06 | 95*
Cc1cc(C(=O)Nc2cccc3c2O[C@H](CN(C)Cc2ccc(Oc4ccccc4)cc2)[C@H](C)CN([C@H](C)CO)C3=O)n(C)n1 | 0.2 | 18
COc1cc(OC)c2c(=O)c(O)c(-c3ccc(OC)c(OC)c3)oc2c1 | -0.19 | 83*
O=C(O)c1cccc(NC(=O)c2ccc3c(c2)C(=O)N(Cc2cccnc2)C3=O)c1 | . | -15
C[C@@H]1CN([C@H](C)CO)C(=O)c2cc(NC(=O)Cc3ccccc3)ccc2O[C@@H]1CN(C)S(=O)(=O)c1ccccc1 | 18* | -2
C[C@@H]1CN([C@H](C)CO)C(=O)c2cc(NC(=O)Nc3ccc4c(c3)OCO4)ccc2O[C@H]1CN(C)S(=O)(=O)c1cccs1 | -0.59 | -8
C[C@H](CO)N1C[C@H](C)[C@H](CN(C)S(=O)(=O)c2cccs2)OCc2cn(nn2)CCCC1=O | -0.47 | 28
Cc1cc2c(cc1S(=O)(=O)N1CC(C)CC(C)C1)OCC(=O)N2 (configuration not stated) | . | 85*
C[C@@H]1CN([C@H](C)CO)C(=O)Cc2cc(NC(=O)NC3CCCCC3)ccc2O[C@@H]1CN(C)Cc1ccc(-c2ccccc2)cc1 | 0.21 | 98*
C[C@@H]1CCCCO[C@@H](CN(C)CC2CCCCC2)[C@@H](C)CN([C@H](C)CO)C(=O)c2cc(NC(=O)Nc3ccc4c(c3)OCO4)ccc2O1 | -0.093 | 28
CC(C)=CCOc1cc2oc(=O)ccc2cc1O | 0.13 | 30
C=CCNC(=O)[C@H]1[C@@H]2C(=O)O[C@@H](c3ccccc3)[C@@H](c3ccccc3)N2[C@@H](c2ccccc2OCCO)[C@]12C(=O)N(C(=O)OCCOC)c1ccc(C#CC3=CCCCC3)cc12 | -0.11 | 177*
SMILES | YB-1 expr inh | ROS inducer
C[C@@H]1CN([C@@H](C)CO)C(=O)Cc2cc(NC(=O)NC3CCCCC3)ccc2O[C@@H]1CN(C)Cc1ccc(-c2ccccc2)cc1 | -0.2 | 14
Cc1ccc(S(=O)(=O)N(C)C[C@H]2OCCCC[C@@H](C)Oc3ccc(NC(=O)Nc4ccc(C(F)(F)F)cc4)cc3C(=O)N([C@H](C)CO)C[C@@H]2C)cc1 | 0.086 | 22
O=C1O[C@H](c2ccccc2)[C@H](c2ccccc2)N2[C@H]1[C@@H](C(=O)N1CCN(c3ncccn3)CC1)[C@]1(C(=O)Nc3ccc(C#CC4(O)CCCCCC4)cc31)[C@H]2c1ccccc1OCCO | -0.086 | 147*
C[C@@H]1CN([C@@H](C)CO)C(=O)c2cc(NC(=O)Nc3ccccc3)ccc2O[C@@H]1CN(C)Cc1ccncc1 | 1.5 | -4
C[C@@H]1CN([C@H](C)CO)C(=O)c2cccc(NC(=O)c3nc4ccccc4s3)c2O[C@H]1CN(C)Cc1ccc(Oc2ccccc2)cc1 | -0.53 | 1
C[C@H](CO)N1C[C@H](C)[C@@H](CN(C)Cc2ccc(Oc3ccccc3)cc2)Oc2c(NS(=O)(=O)c3ccc(F)cc3)cccc2C1=O | 0.32 | 68
C[C@@H]1CCCCO[C@@H](CN(C)C(=O)Cc2ccccc2)[C@@H](C)CN([C@H](C)CO)C(=O)c2cc(NC(=O)NC3CCCCC3)ccc2O1 | -0.24 | 143*
Cc1noc(C)c1NC(=O)Nc1ccc2c(c1)CC(=O)N([C@@H](C)CO)C[C@H](C)[C@H](CN(C)Cc1ccc3c(c1)OCO3)O2 | 0.35 | 124*
COc1ccc(CN(C)C[C@@H]2OCCCC[C@@H](C)Oc3ccc(NC(=O)c4ccncc4)cc3C(=O)N([C@H](C)CO)C[C@@H]2C)cc1 | -0.22 | 12
C[C@H](CO)N1C[C@H](C)[C@@H](CN(C)S(=O)(=O)c2ccc(F)cc2)Oc2ccc(NC(=O)Nc3ccc(C(F)(F)F)cc3)cc2C1=O | -0.045 | -1
C[C@@H]1CN([C@H](C)CO)C(=O)c2cccc(NC(=O)Nc3ccc(F)cc3)c2O[C@@H]1CN(C)Cc1ccc2c(c1)OCO2 | 0.15 | -5
C[C@H](CO)N1C[C@H](C)[C@@H](CN(C)Cc2ccc(Oc3ccccc3)cc2)Oc2c(NC(=O)Nc3ccc(F)cc3)cccc2C1=O | 0.38 | 82*
COCCOC(=O)N1C(=O)[C@@]2(c3cc(C#CC4(O)CCCCCC4)ccc31)[C@H](C(=O)NC[C@H](O)c1ccccc1)[C@H]1C(=O)O[C@H](c3ccccc3)[C@H](c3ccccc3)N1[C@@H]2c1ccccc1OCCO | 0.17 | 141*
C[C@H](CO)N1C[C@H](C)[C@H](CN(C)Cc2ccc(-c3ccccc3)cc2)Oc2ccc(NC(=O)Cc3ccccc3)cc2CC1=O | 0.23 | 28
C[C@H](CO)N1C[C@H](C)[C@@H](CN(C)S(=O)(=O)c2ccccc2)Oc2c(NC(=O)c3nc4ccccc4s3)cccc2C1=O | -0.035 | 7
C[C@H](CO)N1C[C@H](C)[C@@H](CN(C)Cc2ccc(-c3ccccc3)cc2)Oc2ccc(NC(=O)Cc3ccccc3)cc2C1=O | -0.0095 | 274*
C[C@@H]1CN([C@@H](C)CO)C(=O)c2cc(NC(=O)Cc3ccccc3)ccc2O[C@@H]1CN(C)C(=O)Nc1ccc(C(F)(F)F)cc1 | 0.34 | 94*
C[C@H](CO)N1C[C@H](C)[C@@H](CN(C)C(=O)Nc2ccc(C(F)(F)F)cc2)OCc2cnnn2CCCC1=O | -0.0043 | 3
C[C@@H]1CN([C@@H](C)CO)C(=O)CCCn2nncc2CO[C@@H]1CN(C)Cc1ccccc1C(=O)O | -0.39 | -3
C[C@@H]1CN([C@H](C)CO)C(=O)c2cccc(NC(=O)c3cnccn3)c2O[C@@H]1CN(C)C(=O)Nc1ccc2c(c1)OCO2 | -0.23 | -5
COc1cccc(-c2nnc(-c3ccccc3)o2)c1 | . | 13
CCCc1nc(NCc2ccccc2)c(C#N)c2c1CCCC2 | . | -5
N#Cc1c(-c2ccco2)cc(-c2ccccc2)nc1SCCN1C(=O)c2ccccc2C1=O | . | -3
CCOC(=O)CCCn1c(=O)c2cccn2c2ccccc21 | . | 1
COc1cc2c(cc1OC)C(CC#N)=NCC2 | 1.1 | -17
SMILES | YB-1 expr inh | ROS inducer
Cc1ccc(S(=O)(=O)N2CCN(S(=O)(=O)c3ccc(C)cc3)C2)cc1 | . | 14
Cc1ccc(S(=O)(=O)N(C)CC(=O)Nc2cccc(Cl)c2)cc1 | . | -4
COc1ccc(NC(=O)N(C)C[C@@H]2Oc3ccc(NC(=O)CCC(F)(F)F)cc3C(=O)N([C@H](C)CO)C[C@H]2C)cc1 | 0.38 | 3
Cc1cccc(C)c1OCC(=O)Nc1cccc(C(=O)O)c1 | . | 4
C[C@H]1CN([C@@H](C)CO)C(=O)c2cccc(NC(=O)Nc3ccc(F)cc3)c2O[C@@H]1CN(C)Cc1ccc(-c2ccccc2)cc1 | 0.18 | 58
COc1ccc(NC(=O)Nc2ccc3c(c2)C(=O)N([C@H](C)CO)C[C@H](C)[C@@H](CN(C)C)O3)cc1 | 0.23 | -6
O=C(NN1C(=O)/C(=C\c2cccnc2)SC1=S)c1ccccc1 | 0.037 | 79*
C[C@@H]1CN([C@@H](C)CO)C(=O)Cc2cc(NC(=O)Nc3ccc(C(F)(F)F)cc3)ccc2O[C@@H]1CN(C)C | 0.018 | 3
COC(=O)Cn1cnc2c(nnn2Cc2ccc(Cl)cc2)c1=O | . | 6
COC(=O)C(CC#Cc1ccc2c(c1)[C@]1(C(=O)N2)[C@H](C(N)=O)[C@H]2C(=O)O[C@H](c3ccccc3)[C@H](c3ccccc3)N2[C@@H]1c1ccc(OCCO)cc1)C(=O)OC | 0.17 | 30
